Measurements: ChEMBL document CHEMBL3988442, “University of Dundee, Small-Polar-MMV Screening Library” (2021)
For some of these results: Measured potencies and affinities stand elsewhere.

What was measured:
Set-up in all cases: scale not given: direction of the effect not stated beside the values
[1] = target: Protein translocase subunit SecA (Escherichia coli (strain K12)) (UniProt P10408); experiment: Assay to Identify E. coli SecA ATPase Inhibitors; assay type: functional; details: 30 µM
[2] = target: T1, Ubiquitin-activating enzyme e1, putative (Leishmania donovani (strain BPK282A1)) (UniProt E9BSI1); experiment: Leishmania donovani Ubiquitin Activating Enzyme (LdE1); assay type: functional; details: 30 µM
T1 sequence (whole entry): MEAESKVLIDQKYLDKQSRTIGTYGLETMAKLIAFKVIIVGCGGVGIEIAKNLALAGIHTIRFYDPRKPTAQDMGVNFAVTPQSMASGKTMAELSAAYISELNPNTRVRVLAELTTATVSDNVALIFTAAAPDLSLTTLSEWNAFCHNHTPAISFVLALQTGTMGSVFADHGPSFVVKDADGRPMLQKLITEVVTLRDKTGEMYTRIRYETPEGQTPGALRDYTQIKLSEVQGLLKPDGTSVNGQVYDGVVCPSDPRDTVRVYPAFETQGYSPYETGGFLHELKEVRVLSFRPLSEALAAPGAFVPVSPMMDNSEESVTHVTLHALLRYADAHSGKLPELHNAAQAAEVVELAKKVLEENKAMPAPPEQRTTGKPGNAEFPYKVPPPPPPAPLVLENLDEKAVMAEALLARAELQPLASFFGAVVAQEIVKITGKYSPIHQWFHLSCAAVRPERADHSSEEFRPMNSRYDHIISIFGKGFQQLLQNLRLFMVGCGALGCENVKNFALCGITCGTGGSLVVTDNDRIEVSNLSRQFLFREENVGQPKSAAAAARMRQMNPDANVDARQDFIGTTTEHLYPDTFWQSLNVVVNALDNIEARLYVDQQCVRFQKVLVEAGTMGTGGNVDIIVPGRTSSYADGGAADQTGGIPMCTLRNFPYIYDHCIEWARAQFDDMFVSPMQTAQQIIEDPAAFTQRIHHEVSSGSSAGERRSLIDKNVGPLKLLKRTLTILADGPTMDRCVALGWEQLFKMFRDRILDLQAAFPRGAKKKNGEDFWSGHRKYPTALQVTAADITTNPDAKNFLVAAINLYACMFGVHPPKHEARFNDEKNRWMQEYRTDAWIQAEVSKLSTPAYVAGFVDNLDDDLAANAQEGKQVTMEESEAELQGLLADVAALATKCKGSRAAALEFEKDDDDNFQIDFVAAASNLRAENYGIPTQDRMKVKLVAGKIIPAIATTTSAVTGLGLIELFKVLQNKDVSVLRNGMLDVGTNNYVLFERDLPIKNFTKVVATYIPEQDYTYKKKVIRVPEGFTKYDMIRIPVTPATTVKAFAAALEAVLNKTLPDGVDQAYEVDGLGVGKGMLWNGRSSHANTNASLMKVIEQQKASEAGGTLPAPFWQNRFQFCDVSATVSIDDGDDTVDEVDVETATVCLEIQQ

[3] = target: AMP-activated protein kinase, AMPK (Homo sapiens) (UniProt P54646+O43741+P54619+Q9UGJ0+Q9Y478+Q13131+Q9UGI9); experiment: AMP-dependent Kinase enzyme assay. An in vitro enzyme assay that detects ADP turnover that is directly proportional to AMPK activity. This uses naive AMPK that is activated during the assay with MK-8722; assay type: functional; details: 30 µM
[4] = target: Sialic acid-binding Ig-like lectin 9 (Homo sapiens) (UniProt Q9Y336); experiment: Hs-Siglec9 ALPHAscreen SOP 20170721; details: 10 µM
Sialic acid-binding Ig-like lectin 9 (Homo sapiens), sequence (Q9Y336 whole entry): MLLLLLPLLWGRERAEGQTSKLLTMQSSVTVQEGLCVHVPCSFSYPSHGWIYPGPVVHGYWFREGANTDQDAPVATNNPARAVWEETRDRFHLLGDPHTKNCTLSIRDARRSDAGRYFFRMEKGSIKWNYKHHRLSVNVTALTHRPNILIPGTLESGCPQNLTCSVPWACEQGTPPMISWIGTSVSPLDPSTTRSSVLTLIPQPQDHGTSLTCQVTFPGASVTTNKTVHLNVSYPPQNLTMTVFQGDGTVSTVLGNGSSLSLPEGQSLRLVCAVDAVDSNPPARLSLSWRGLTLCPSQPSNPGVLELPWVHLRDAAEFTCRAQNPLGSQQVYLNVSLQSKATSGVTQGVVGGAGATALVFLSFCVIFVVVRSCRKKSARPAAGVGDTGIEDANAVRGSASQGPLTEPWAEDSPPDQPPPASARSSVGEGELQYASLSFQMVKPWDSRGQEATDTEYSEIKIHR

Trypanosoma cruzi = experiment: Trypanosoma cruzi phosphomannomutase and mannose-1-phosphate guanylyltransferase assay; assay type: functional; details: 10 µM
[5] = target: T2, Arginase-2, mitochondrial (Homo sapiens) (UniProt P78540); experiment: in vitro enzyme assay to detect the production of urea directly proportional to the activity of Arginase II; assay type: functional; details: 33.3 µM; further: in the data most compounds retested in dose-response had high values
T2 sequence (whole entry): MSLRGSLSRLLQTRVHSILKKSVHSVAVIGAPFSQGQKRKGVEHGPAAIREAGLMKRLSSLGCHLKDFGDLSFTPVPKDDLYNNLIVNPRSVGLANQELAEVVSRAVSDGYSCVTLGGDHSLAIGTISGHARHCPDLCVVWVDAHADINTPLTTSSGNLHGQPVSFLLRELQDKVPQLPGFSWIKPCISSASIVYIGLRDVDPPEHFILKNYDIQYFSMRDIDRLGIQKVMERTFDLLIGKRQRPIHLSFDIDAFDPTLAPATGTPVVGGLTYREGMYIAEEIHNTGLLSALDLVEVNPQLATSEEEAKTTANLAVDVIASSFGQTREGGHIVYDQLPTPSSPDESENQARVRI

[6] = target: T3, Proteasome subunit beta (Trypanosoma cruzi) (UniProt O96673); experiment: Trypanosoma cruzi proteasome chymotrypsin-like activity (TcProtChymo) assay.; further: in the data most compounds retested in dose-response had high values; assay type: functional; details: 9.37 µM
T3 sequence (whole entry): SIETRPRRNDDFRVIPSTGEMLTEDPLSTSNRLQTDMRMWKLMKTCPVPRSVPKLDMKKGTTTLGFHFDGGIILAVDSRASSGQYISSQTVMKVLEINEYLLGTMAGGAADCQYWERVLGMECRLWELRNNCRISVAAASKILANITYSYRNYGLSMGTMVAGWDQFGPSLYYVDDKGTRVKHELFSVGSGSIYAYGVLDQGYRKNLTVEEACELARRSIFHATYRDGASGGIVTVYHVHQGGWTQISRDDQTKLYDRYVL

Homo sapiens = organism: Homo sapiens; experiment: To identify inhibition of the IFN signalling (Jak-Stat) pathway via expression of an eGFP reporter gene under the control of an IFN-stimulated response element (ISRE) containing MxA promoter.; assay type: functional; details: 30 µM
[7] = target: T4, Tyrosyl-tRNA synthetase, putative (Trypanosoma cruzi (strain CL Brener)) (UniProt Q4DSP6); experiment: Trypanosoma cruzi tyrosyl tRNA synthetase (TcYRS) _High Tyrosine SOP; assay type: functional; details: 30 µM; further: in the data most compounds retested in dose-response had high values
T4 sequence (whole entry): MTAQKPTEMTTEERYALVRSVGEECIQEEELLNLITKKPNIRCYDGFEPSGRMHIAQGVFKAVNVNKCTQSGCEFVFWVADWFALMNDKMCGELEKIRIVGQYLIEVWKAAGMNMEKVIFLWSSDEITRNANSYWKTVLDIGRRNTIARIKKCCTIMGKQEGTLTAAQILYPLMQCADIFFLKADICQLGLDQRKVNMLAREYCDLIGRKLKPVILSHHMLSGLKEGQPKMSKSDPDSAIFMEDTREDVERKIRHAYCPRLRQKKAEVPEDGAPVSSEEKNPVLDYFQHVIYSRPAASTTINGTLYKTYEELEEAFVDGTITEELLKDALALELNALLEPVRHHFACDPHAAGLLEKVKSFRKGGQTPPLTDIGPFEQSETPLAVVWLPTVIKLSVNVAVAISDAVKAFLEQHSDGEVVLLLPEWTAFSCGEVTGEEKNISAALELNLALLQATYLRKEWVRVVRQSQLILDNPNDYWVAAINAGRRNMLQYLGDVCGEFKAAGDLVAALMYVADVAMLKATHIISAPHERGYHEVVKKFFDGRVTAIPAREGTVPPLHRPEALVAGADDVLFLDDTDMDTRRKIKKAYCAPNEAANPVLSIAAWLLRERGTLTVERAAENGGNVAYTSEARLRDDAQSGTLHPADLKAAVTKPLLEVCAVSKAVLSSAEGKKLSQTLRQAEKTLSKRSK

[8] = target: T4, Tyrosyl-tRNA synthetase, putative (Trypanosoma cruzi (strain CL Brener)); experiment: Trypanosoma cruzi tyrosyl tRNA synthetase (TcYRS) SOP; assay type: functional; details: 30 µM
[9] = target: Chromo domain-containing protein 1 (Saccharomyces cerevisiae (strain ATCC 204508 / S288c) (Baker's yeast)) (UniProt P32657); experiment: ScCHD-1 Enzyme Inhibition Assay; assay type: functional; details: 30 µM; further: in the data most compounds retested in dose-response had high values
Chromo domain-containing protein 1 (Saccharomyces cerevisiae (strain ATCC 204508 / S288c) (Baker's yeast)), sequence (P32657 whole entry, the tested form may be a part): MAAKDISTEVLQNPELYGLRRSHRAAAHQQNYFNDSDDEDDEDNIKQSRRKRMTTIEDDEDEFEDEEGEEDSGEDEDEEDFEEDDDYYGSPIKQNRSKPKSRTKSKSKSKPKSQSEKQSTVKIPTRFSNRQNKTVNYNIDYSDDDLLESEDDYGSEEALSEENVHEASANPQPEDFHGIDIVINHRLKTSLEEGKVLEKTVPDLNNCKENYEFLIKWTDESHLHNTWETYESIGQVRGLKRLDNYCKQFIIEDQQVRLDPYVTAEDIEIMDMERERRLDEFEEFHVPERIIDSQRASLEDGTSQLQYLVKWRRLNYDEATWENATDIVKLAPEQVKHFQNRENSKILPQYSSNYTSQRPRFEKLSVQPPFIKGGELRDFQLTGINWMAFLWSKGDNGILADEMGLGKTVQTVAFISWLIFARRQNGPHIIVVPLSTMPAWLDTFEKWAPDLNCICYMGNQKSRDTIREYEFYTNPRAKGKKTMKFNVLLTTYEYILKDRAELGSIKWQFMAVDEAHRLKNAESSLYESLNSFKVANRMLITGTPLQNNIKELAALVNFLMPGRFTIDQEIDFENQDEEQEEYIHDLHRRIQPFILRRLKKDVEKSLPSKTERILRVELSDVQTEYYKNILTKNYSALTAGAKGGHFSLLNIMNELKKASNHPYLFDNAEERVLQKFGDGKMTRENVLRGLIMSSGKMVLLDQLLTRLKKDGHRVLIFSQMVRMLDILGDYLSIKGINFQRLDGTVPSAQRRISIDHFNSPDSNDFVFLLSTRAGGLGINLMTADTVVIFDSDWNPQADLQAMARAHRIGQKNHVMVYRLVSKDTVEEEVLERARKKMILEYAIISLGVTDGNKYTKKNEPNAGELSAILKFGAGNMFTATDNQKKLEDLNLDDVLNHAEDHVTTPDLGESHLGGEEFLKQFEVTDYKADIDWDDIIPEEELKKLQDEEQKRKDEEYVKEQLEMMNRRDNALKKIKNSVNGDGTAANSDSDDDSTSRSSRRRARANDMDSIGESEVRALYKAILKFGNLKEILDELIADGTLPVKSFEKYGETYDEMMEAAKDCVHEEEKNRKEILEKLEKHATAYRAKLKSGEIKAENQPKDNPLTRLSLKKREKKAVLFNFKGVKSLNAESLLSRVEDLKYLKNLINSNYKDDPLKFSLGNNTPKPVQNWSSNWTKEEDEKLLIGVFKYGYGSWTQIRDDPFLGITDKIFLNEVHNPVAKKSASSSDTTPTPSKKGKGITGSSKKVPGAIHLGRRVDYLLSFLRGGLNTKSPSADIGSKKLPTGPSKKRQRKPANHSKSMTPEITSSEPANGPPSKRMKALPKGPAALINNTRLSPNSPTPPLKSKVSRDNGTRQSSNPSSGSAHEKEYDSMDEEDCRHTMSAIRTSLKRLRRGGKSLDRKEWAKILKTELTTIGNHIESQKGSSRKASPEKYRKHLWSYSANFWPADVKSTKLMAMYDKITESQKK

Protein translocase subunit SecA (Escherichia coli (strain K12)), sequence (P10408 whole entry): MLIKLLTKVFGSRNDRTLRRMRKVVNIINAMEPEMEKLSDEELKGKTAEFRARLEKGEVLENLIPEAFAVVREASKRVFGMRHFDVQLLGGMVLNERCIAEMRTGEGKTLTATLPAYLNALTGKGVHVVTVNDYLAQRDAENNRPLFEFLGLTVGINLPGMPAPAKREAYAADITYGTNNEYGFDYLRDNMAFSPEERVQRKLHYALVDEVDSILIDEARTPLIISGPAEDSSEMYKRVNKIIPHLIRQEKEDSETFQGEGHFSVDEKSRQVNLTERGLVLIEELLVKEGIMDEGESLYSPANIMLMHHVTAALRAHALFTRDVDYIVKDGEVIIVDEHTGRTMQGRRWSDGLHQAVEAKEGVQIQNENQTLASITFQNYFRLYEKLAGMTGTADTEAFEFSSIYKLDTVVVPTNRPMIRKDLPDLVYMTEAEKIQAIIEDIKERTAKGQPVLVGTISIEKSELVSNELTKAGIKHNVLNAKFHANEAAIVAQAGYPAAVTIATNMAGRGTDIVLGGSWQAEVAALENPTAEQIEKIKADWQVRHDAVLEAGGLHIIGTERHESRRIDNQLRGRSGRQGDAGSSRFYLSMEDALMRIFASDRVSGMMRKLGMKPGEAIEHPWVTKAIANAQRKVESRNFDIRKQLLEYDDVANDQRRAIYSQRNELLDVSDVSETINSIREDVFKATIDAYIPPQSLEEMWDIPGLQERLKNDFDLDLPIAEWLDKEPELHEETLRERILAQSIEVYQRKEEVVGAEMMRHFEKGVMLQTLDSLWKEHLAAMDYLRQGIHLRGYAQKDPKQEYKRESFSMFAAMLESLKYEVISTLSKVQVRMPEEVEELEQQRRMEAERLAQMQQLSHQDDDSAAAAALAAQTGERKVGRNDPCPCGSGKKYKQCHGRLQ

Row | Compound | Percent Effect [1] | Percent Effect [2] | Percent Effect [3] | Percent Effect [4] | Percent Effect (Trypanosoma cruzi) | Percent Effect [5] | Percent Effect [6] | Percent Effect (Homo sapiens) | Percent Effect [7] | Percent Effect [8] | Percent Effect [9]
1 | CCc1nc2n(n1)CC(NCC(=O)Nc1nccs1)CC2 (stereo unspecified) | -2.54% | -2.53% | -11.6% | -5.43% | -5.95% | -1.9% | -0.737% | 15.1% | 2.46% | -8.86% | -2.63%
2 | CC(O)CN1CCN(C(=O)c2cc3ccccc3[nH]c2=O)CC1 (stereo unspecified) | -2.78% | 2.63% | -2.27% | 10.3% | -3.8% | -4.73% | 13.1% | -25.9% | 1.06% | -5.2% | -3.52%
3 | CC(C)CN(C)c1ccc(C(=O)N2CCCC2c2cnn(C)c2)cn1 (stereo unspecified) | -0.585% | 5.26% | -6.48% | -6.28% | 3.46% | 1.44% | 8.71% | 11.2% | 7.39% | 23.5% | -10.4%
4 | CC(C)(C)NC(=O)CN1CCN(C(=O)Nc2ccc(F)cc2F)CC1 | -2.23% | 5.48% | 8.1% | -2.38% | -8.73% | -0.399% | 6.76% | 10.3% | 3.12% | 6.17% | -2.48%
5 | CC(C)CC(=O)N1CCCn2cnc(CN3CCCC3=O)c2C1 | -3.7% | 0% | -0.875% | -3.33% | -3.23% | 1.74% | -0.429% | -1.05% | 2.15% | 6.17% | -0.173%
6 | Cc1nn(CC(C)C)c(N(C)C)c1CNCc1cccc2c1OCO2 | 3.79% | 13.5% | -13.1% | -3.94% | -8.02% | -12% | 16.9% | 13.9% | 7.39% | 11.1% | -4.83%
7 | Cn1nccc1C1CCN(Cc2csc(-c3ncccn3)n2)CC1 | -3.65% | 24.3% | -7.27% | 6.8% | 6.96% | -0.554% | 8.08% | 13.2% | 11.9% | 28.1% | -7.46%
8 | CN(Cc1cccc(Cl)c1)S(=O)(=O)N1CCOCC1 | -3.38% | 10.5% | 6.62% | -2.67% | 4.58% | -5.92% | 23.9% | -6.09% | 1.06% | 15.6% | -2.59%
9 | CC(OCC(F)(F)F)C(=O)NCc1ccc(-n2cncn2)nc1 (stereo unspecified) | -1.15% | 18.2% | 0.466% | -5.68% | 4.8% | -22.5% | 8.16% | 21.5% | 7.62% | 23.5% | -24%
10 | CC(C)CCOCCNC(=O)Nc1cc(C(F)(F)F)c[nH]c1=O | -7.54% | 8.11% | 3.62% | 2.66% | -0.464% | -0.924% | 1.62% | 6.69% | 6.93% | 13.4% | 7.34%
11 | CC1CCCN(CCNC(=O)c2ccn(-c3ccccc3)n2)C1 (stereo unspecified) | -0.427% | 18.2% | 2.11% | -6.84% | -8.05% | 4.63% | 5.07% | 16.5% | 8.74% | 12.2% | -8.6%
